Assay results: the supplement of paper PMC12819154, “High-throughput peptide-centric local stability assay extends protein–ligand identification to membrane proteins, tissues and bacteria” (Nature Structural & Molecular Biology, 2025)

compound: Nc1ncnc2c1ncn2[C@@H]1O[C@H](COP(=O)(O)OP(=O)(O)OP(=O)(O)O)[C@@H](O)[C@H]1O [adenosine 5'-triphosphate]; experiment: log2 fold change of tryptic peptide abundance, ligand vs vehicle (limited proteolysis) (log2 ratio); higher = more trypsin-susceptible (destabilized); conditions: ligand concentration: 5 mM; sample: E. coli desalted lysate; replicate design: treated before aliquoting
Description: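 HT-PELSA: desalted E. coli K-12 BW25113 lysate (with 12 mM MgCl2) incubated with 5 mM ATP (pH 7) or water for 30 min at 25 C, then a 4 min trypsin pulse at 22 C. Peptides were quantified by DIA-MS (4 replicates). Value is the peptide log2 fold change (treated/control); negative = stabilized. Scale: negative = ligand-stabilized region.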
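Further: lysate desalted by size exclusion to strip endogenous ATP, peptide intensities built from DIA-NN precursor signals, and peptides missing any value discarded before comparison.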

Sequence of UniProt P08956 (P08956 whole entry): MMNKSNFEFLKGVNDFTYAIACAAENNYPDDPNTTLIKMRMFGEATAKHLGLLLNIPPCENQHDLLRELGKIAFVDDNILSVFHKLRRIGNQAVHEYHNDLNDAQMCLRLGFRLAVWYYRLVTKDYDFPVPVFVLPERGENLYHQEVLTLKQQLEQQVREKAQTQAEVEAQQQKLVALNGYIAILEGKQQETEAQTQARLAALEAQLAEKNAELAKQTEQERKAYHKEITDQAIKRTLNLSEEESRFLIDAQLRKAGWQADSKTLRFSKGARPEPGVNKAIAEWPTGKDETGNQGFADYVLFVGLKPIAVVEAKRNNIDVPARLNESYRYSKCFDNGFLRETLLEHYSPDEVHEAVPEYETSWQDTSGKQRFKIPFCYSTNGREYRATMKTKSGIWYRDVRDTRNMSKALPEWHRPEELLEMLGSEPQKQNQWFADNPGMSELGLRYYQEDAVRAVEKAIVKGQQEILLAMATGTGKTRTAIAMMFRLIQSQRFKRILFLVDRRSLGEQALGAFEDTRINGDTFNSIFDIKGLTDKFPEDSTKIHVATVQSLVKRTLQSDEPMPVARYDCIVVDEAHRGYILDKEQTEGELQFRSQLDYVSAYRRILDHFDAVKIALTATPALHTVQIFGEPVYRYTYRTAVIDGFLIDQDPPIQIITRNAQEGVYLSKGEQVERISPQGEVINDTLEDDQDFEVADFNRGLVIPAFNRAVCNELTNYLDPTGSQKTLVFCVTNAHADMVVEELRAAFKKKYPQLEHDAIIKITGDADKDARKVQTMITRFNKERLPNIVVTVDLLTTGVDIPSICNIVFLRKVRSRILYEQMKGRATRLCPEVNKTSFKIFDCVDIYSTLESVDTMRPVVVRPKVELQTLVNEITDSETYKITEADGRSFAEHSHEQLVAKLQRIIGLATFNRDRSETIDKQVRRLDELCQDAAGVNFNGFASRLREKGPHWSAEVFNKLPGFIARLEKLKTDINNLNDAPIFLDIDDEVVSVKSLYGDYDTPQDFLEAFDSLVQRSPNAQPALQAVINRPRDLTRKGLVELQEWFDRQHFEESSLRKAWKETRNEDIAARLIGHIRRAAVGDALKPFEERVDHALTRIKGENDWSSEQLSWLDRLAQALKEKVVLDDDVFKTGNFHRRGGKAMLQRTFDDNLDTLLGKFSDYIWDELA
Sequence of UniProt P13458 (P13458 whole entry): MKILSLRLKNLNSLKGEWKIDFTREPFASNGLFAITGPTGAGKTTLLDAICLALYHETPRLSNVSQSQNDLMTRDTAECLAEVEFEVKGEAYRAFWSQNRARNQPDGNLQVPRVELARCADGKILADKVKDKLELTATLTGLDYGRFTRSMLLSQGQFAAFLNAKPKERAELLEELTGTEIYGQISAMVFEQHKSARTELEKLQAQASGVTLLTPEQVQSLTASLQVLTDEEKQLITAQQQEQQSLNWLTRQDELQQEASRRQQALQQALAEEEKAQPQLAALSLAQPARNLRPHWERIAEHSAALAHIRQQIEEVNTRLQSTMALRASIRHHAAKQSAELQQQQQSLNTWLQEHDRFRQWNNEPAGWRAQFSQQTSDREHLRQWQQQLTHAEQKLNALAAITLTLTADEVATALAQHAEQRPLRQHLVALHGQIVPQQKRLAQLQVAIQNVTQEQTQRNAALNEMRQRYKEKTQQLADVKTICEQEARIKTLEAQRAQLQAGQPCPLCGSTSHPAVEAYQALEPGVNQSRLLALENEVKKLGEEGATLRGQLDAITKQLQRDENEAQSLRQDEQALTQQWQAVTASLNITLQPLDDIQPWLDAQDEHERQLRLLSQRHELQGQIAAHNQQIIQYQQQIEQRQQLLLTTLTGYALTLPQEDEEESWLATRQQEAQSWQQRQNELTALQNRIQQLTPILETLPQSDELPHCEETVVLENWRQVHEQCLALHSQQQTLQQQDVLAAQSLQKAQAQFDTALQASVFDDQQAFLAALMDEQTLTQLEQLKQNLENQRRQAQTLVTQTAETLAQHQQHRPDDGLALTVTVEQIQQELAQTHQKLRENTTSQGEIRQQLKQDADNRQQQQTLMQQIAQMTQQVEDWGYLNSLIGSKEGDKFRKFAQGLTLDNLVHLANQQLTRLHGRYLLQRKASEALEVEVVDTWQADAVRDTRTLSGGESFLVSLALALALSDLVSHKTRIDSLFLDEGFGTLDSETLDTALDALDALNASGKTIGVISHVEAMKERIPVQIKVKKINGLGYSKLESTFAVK
Sequence of UniProt P31663 (P31663 whole entry): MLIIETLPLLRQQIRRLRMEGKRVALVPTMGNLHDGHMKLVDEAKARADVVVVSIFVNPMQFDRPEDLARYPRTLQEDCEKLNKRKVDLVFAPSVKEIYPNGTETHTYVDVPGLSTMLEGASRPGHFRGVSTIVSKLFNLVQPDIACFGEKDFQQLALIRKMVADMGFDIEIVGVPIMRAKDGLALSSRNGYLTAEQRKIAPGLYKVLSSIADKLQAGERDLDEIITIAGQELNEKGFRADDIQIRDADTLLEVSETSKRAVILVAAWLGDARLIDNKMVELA
Sequence of UniProt P20966 (P20966 whole entry): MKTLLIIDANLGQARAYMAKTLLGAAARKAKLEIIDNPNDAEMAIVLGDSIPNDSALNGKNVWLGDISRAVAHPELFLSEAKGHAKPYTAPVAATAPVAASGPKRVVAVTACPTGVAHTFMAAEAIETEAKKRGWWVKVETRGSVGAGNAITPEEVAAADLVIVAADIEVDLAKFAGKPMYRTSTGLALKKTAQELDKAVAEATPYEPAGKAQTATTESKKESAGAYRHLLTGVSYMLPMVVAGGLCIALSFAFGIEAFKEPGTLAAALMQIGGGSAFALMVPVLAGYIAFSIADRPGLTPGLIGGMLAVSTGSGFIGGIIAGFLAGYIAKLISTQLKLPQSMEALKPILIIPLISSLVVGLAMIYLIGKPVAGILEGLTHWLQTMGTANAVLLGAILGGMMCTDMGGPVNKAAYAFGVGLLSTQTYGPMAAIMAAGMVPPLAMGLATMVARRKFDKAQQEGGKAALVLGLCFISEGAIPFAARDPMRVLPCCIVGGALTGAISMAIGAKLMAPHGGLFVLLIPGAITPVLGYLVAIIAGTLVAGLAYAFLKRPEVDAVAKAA
Sequence of UniProt P45955 (P45955 whole entry): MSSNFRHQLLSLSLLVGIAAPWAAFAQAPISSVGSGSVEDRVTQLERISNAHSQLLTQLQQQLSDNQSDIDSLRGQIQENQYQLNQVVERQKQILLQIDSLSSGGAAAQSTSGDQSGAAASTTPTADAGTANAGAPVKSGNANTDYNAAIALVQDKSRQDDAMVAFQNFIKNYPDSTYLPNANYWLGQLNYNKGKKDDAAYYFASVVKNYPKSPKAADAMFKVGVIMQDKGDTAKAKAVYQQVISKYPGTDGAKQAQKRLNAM
Sequence of UniProt P24192 (P24192 whole entry): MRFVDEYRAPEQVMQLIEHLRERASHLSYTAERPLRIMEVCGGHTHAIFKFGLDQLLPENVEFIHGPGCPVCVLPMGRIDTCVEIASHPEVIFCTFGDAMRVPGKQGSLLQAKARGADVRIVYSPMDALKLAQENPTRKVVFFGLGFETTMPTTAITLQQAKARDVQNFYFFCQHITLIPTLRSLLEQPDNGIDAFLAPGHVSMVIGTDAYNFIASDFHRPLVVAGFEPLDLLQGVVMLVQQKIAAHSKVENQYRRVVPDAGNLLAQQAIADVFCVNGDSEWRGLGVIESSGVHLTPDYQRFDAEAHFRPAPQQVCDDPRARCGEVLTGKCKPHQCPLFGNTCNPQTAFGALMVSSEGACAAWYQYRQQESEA
Sequence of UniProt P75828 (P75828 whole entry): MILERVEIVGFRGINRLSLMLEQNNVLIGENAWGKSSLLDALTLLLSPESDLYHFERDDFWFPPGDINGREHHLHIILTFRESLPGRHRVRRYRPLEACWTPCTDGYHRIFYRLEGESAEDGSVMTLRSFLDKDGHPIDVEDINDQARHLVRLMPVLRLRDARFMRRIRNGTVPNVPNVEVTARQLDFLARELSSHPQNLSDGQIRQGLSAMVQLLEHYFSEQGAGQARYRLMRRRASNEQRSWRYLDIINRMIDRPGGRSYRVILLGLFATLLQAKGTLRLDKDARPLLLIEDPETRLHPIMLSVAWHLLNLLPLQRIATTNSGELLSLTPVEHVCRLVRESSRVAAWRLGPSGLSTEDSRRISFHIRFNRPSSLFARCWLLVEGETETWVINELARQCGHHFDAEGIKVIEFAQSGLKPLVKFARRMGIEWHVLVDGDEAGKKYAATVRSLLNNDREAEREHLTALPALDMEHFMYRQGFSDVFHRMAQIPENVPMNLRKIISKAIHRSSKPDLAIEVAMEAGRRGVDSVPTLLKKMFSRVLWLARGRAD
Sequence of UniProt P76909 (P76909 whole entry): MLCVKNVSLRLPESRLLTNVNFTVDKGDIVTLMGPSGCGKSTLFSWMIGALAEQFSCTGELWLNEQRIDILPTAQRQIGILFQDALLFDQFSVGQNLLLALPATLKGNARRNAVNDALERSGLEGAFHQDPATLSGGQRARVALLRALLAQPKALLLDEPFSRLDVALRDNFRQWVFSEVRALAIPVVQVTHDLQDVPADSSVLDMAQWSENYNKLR
Sequence of UniProt Q46906 (Q46906 whole entry): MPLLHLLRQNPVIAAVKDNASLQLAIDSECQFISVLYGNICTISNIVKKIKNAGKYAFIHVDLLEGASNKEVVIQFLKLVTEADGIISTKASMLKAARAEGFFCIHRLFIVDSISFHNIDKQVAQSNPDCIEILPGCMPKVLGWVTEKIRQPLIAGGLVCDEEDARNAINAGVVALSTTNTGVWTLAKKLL
Sequence of UniProt P0AEE1 (P0AEE1 whole entry): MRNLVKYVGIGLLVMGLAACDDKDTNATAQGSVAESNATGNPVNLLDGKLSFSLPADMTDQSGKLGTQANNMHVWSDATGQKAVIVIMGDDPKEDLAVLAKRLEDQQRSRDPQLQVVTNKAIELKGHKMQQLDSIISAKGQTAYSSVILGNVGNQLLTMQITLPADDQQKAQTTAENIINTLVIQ
Sequence of UniProt P37188 (P37188 whole entry): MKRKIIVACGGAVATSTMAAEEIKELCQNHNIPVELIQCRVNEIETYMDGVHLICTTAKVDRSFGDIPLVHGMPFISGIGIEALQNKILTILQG

Row | Target | log2 fold change
1 | UniProt P00934 (peptide sequence: LYNLKDHNEQVSFAQAVTQGLGK, peptide start residue: 3) | -1.05
2 | UniProt P76909 (peptide sequence: SGLEGAFHQDPATLSGGQR, peptide start residue: 121) | 0.631
3 | UniProt P77279 (peptide sequence: NIAELSGGEK, peptide start residue: 134) | -0.683
4 | UniProt P17117 (peptide sequence: ESRPFILDYLHK, peptide start residue: 223) | 1.13
5 | UniProt P25748 (peptide sequence: IGYLSSSHGIEDDAMRK, peptide start residue: 179) | 0.977
6 | UniProt P0ACU0 (peptide sequence: LLTQDDTVNLSK, peptide start residue: 109) | 0.555
7 | UniProt P24192 (peptide sequence: PAPQQVCDDPR, peptide start residue: 310) | -0.597
8 | UniProt P37188 (peptide sequence: VNEIETYMDGVHLICTTAKVDR, peptide start residue: 41) | 0.402
9 | UniProt P0A9K7 (peptide sequence: HVGGDELDKLLAGK, peptide start residue: 224) | -0.493
10 | UniProt P23874 (peptide sequence: ISVAGAQEK, peptide start residue: 149) | -4.86
11 | UniProt P64610 (peptide sequence: IVTMSLKPQNILCHR, peptide start residue: 126) | -0.974
12 | UniProt P09147 (peptide sequence: REGDLPAYWADASKADR, peptide start residue: 292) | 0.627
13 | UniProt P76134 (peptide sequence: TMNSVQLTAQK, peptide start residue: 298) | -0.467
14 | UniProt P33643 (peptide sequence: IKEWILDQR, peptide start residue: 36) | -0.691
15 | UniProt P23331 (peptide sequence: TVVYTAEIDDR, peptide start residue: 33) | -1.64
16 | UniProt P29131 (peptide sequence: MAGHTNCIR, peptide start residue: 306) | -0.526
17 | UniProt Q46906 (peptide sequence: AEGFFCIHR, peptide start residue: 99) | -0.839
18 | UniProt P52101 (peptide sequence: AMIFEPFFQGSHQR, peptide start residue: 414) | 0.36
19 | UniProt P76330 (peptide sequence: FGHQAGDR, peptide start residue: 447) | -3.47
20 | UniProt P00960 (peptide sequence: AVAEAYYASREALGFPMCNKDK, peptide start residue: 282) | 0.93

Row | Target | log2 fold change
21 | UniProt P38035 (peptide sequence: APILLNGPTGAGK, peptide start residue: 209) | -1.38
22 | UniProt P0AEE1 (peptide sequence: AIELKGHK, peptide start residue: 121) | 0.899
23 | UniProt P0A8F8 (peptide sequence: AILYGDKITPSMAK, peptide start residue: 550) | -0.631
24 | UniProt P15082 (peptide sequence: QRQAAILEYLQK, peptide start residue: 5) | 2.18
25 | UniProt P39383 (peptide sequence: MLESHLR, peptide start residue: 221) | -0.592
26 | UniProt P75828 (peptide sequence: YLDIINR, peptide start residue: 246) | -2.12
27 | UniProt P31663 (peptide sequence: VLSSIADKLQAGER, peptide start residue: 207) | -3.26
28 | UniProt P39310 (peptide sequence: VWHAPDNFR, peptide start residue: 14) | -0.8
29 | UniProt P08956 (peptide sequence: ITGDADKDAR, peptide start residue: 763) | -3.68
30 | UniProt Q47129 (peptide sequence: LDADLPMVQLSHR, peptide start residue: 141) | -1.3
31 | UniProt P20966 (peptide sequence: FAGKPMYR, peptide start residue: 175) | 1.06
32 | UniProt P27859 (peptide sequence: ELLPLIPAEK, peptide start residue: 188) | -0.738
33 | UniProt P08839 (peptide sequence: TSHTSIMAR, peptide start residue: 187) | 0.443
34 | UniProt P45955 (peptide sequence: AVYQQVISKYPGTDGAK, peptide start residue: 238) | 0.687
35 | UniProt P77485 (peptide sequence: GTVAVTSDAR, peptide start residue: 461) | -0.644
36 | UniProt P45568 (peptide sequence: ESLVTCGR, peptide start residue: 126) | 0.779
37 | UniProt P13458 (peptide sequence: NQPDGNLQVPR, peptide start residue: 103) | -0.895
38 | UniProt P23840 (peptide sequence: HFIPVLTR, peptide start residue: 38) | 0.387
39 | UniProt Q46856 (peptide sequence: IDAAIAATR, peptide start residue: 323) | -1.68
40 | UniProt P36938 (peptide sequence: FMHLDKDGAIR, peptide start residue: 268) | -0.898
